The record followed here is PubChem BioAssay (EPA / NIEHS).

Each structure is given as a SMILES string. Inconclusive results are not listed. Calls of active or inactive are those of the source. Rule for the calls: active = hit-call score of the fitted dose curve at least 0.9, where 1 is the maximum; inconclusive = response in the unintended direction; inactive = score below 0.9.

Read-out in this assay: glucuronosyltransferase (UGT1A1), UGT1A1 (gene 54658)
As to the kind of experiment: CLD_UGT1A1_48hr: CellzDirect (CLD) Gene Expression Assay for glucuronosyltransferase (UGT1A1) at 48 hours (AID 2283709).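 Note: actives increase expression relative to DMSO so potency refers to induction.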 The procedure:
CLD_48hr is a cell-based, multiplexed-readout assay that uses hepatocyte, a human liver primary cell, with measurements taken at 48 hours after chemical dosing in a 96-well plate.CLD_UGT1A1_48hr is one of 16 assay component(s) measured or calculated from the CLD_48hr assay. It is designed to make measurements of mRNA induction, a form of inducible reporter, as detected with chemiluminescence signals by Quantitative Nuclease Protection Assay (qNPA) technology.Data from the assay component CLD_UGT1A1_48hr was analyzed at the endpoint, CLD_UGT1A1_48hr, in the positive analysis fitting direction relative to DMSO as the negative control and baseline of activity. Using a type of inducible reporter, gain-of-signal activity can be used to understand changes in the reporter gene as they relate to the gene UGT1A1. Furthermore, this assay endpoint can be referred to as a primary readout. To generalize the intended target to other relatable targets, this assay endpoint is annotated to the transferase intended target family, where subfamily is glucuronosyltransferase.
Human hepatocyte cultures were treated daily for two consecutive days with fresh dosing solutions containing appropriate concentrations of the 320 ToxCast chemicals (chemical identities were blinded to CellzDirect and other ToxCast collaborators), vehicle control (0.2% DMSO), and positive control inducers as summarized in Table 1. Due to the large number of treatment groups and chemicals examined, the ToxCast chemicals were divided into two groups (spanning two independent cultures of hepatocytes from separate donor preparations (Hu778: ToxCast plates 1 and 2; Hu776: ToxCast plates 3 and 4). Each preparation of human hepatocyte cultures was treated with respective vehicle control, medium only control, set of six positive controls/reference chemicals for the five hepatic receptor pathways, and a subset of eight of the ToxCast chemicals (indoxacarb, pyrithiobac-sodium, norflurazon, cyhalofop-butyl, methomyl, thiram, acetochlor, and propiconazole). These replicate data, coupled with internal replicates designed within the blinded ToxCast chemical library, provided additional data to evaluate interindividual differences between hepatocyte preparations and their potential impact on chemical profiles.Cell morphology and integrity were evaluated using phase-contrast microscopy as an indicator of hepatocyte cell health (Tyson & Green, 1987). Cultures for each treatment group (i.e., media, vehicle [0.2% DMSO], positive control inducers [multiple concentrations], and the ToxCast chemicals [multiple concentrations]) were observed and cell morphology was assessed relative to vehicle control cultures at each harvest time point (0, 6, 24, or 48 h). […] Images were evaluated at the conclusion of the study to assess changes in cell integrity and account for the effects of chemical exposure on uncharacteristic changes in concentration-dependent gene expression profiles. The results from these determinations of apparent cytotoxicity were annotated (yes/no) alongside the corresponding qNPA data for reference.At the conclusion of each treatment period, hepatocyte cultures (96-well) were washed with 1 volume of HBSS, lysed by addition of 25 ul ArrayPlate lysis buffer (HTG, Tucson, AZ), and 70 ul/well of Denaturation Oil, denatured by incubation at 95C for 10 min, and frozen at approximately -70C until analysis by nuclease protection assay (qNPA) (Roberts et al., 2007). For qNPA analysis, cell lysates were thawed at 50C for approximately 30 min, qNPA probes were added, and samples were incubated at 95C for 10 min to begin the detection process by denaturing the target RNA, dissociating the duplexes and secondary structure hybridization. At the conclusion of the hybridization period, S1 nuclease reagent was added to each sample to digest all nonprotected nucleotides at 50C for 60-90 min. […]
In the case of `COC(=O)N(C(=O)N1CO[C@@]2(C(=O)OC)Cc3cc(Cl)ccc3C2=N1)c1ccc(OC(F)(F)F)cc1`, the call was inactive.

With `CCOC(=O)C(C)OC(=O)c1cc(Oc2ccc(C(F)(F)F)cc2Cl)ccc1[N+](=O)[O-]` (stereo not given), the concentration at half-maximal activity (AC50) – broadly, the concentration giving half of the maximal activity seen – is 7 µM (active). As for `CN=C=S`, the result was inactive. The same measure, in the same setting: to `CCOc1nc(F)cc2nc(S(=O)(=O)Nc3c(Cl)cccc3Cl)nn12` belongs “inactive”; to `CCCCC(C#N)(Cn1cncn1)c1ccc(Cl)cc1` (stereo not given), “inactive”. Same read-out and setting: then `CCCCOCN(C(=O)CCl)c1c(CC)cccc1CC`, with “inactive”; and `N#Cc1c[nH]cc1-c1cccc2c1OC(F)(F)O2`, with “inactive”. Same read-out and setting: then `CNC(=O)Oc1cccc2ccccc12`, with “inactive”; and `COc1ccc(-c2ccccc2)cc1NNC(=O)OC(C)C`, with “inactive”; and `Nc1c(Cl)c(Cl)nc(C(=O)O)c1Cl`, with “inactive”. Consider `CC(C)NC(=O)N1CC(=O)N(c2cc(Cl)cc(Cl)c2)C1=O`, for which the compound was classed as inactive. For the compound `COc1cc(Cl)c(OC)cc1Cl`, the compound was called inactive. Same read-out and setting: then `N#Cc1c(Cl)cccc1Cl`, with “inactive”.

Take `O=c1n(Cl)c(=O)n(Cl)c(=O)n1Cl`: the outcome was inactive. As for `CC1(C)C(C(=O)OC(C#N)c2cccc(Oc3ccccc3)c2)C1(C)C` (stereo not given), the AC50 was 5.67 µM (active).

For `COc1cc(OC)nc(NC(=O)NS(=O)(=O)c2ncccc2OCC(F)(F)F)n1`, the compound was called inactive. As to `CSC(=O)c1c(C(F)F)nc(C(F)(F)F)c(C(=O)SC)c1CC(C)C`, the compound was classed as inactive. On the same count and under the same terms, then `CCC(C)n1c(=O)[nH]c(C)c(Br)c1=O` (stereo not given), with “inactive”; and `CC(C)(C)C(=O)C(Oc1ccc(Cl)cc1)n1cncn1` (stereo not given), with “inactive”; and `CC(C)Oc1cccc(NC(=O)c2ccccc2C(F)(F)F)c1`, with “inactive”. On the same count and under the same terms, to `C=CCOC(=O)C(C)(C)OC(=O)c1cc(-n2c(=O)cc(C(F)(F)F)n(C)c2=O)ccc1Cl` belongs “inactive”; to `Clc1nc(Cl)nc(Nc2ccccc2Cl)n1`, “inactive”. Take `COP(=S)(OC)Oc1ccc([N+](=O)[O-])c(C)c1`: the half-maximal activity concentration (AC50) is 5.37 µM (active). On the same count and under the same terms, to `CC1(C)C(C=C(Cl)Cl)C1C(=O)OC(C#N)c1cccc(Oc2ccccc2)c1` (stereo not given) belongs 6.03 µM (active).

As for `CCOc1nc(C(Cl)(Cl)Cl)ns1`, the compound was called inactive.

Consider `CC(C)=CC1C(C(=O)OCc2coc(Cc3ccccc3)c2)C1(C)C` (stereo not given), for which the call was inactive. On the same count and under the same terms, then `Cc1c(COC(=O)[C@@H]2[C@H](/C=C(\Cl)C(F)(F)F)C2(C)C)cccc1-c1ccccc1`, with “inactive”. On the same count and under the same terms, to `CC(C)N1C(=O)c2ccccc2NS1(=O)=O` belongs “inactive”. On the same count and under the same terms, to `Cc1cc(C)nc(Nc2ccccc2)n1` belongs “inactive”.

For the compound `COC(=O)NS(=O)(=O)c1ccc(N)cc1`, the compound was called inactive. With `CCOc1cc(C(C)(C)C)ccc1C1COC(c2c(F)cccc2F)=N1` (stereo not given), the compound was called inactive. On to `CCOP(=S)(OCC)Oc1nc(Cl)n(C(C)C)n1`, for which the AC50 was 1.9 µM (active). For `COP(=O)(OC)O/C(C)=C/C(=O)N(C)C`, the compound was called inactive. On the same count and under the same terms, then `O=P(O)(O)CCCl`, with “inactive”; and `CCSC(=O)N1CCCCCC1`, with “inactive”; and `O=C(Nc1ccccc1-c1ccc(Cl)cc1)c1cccnc1Cl`, with “inactive”. Regarding `CCN(CC)C(=O)C(C)Oc1cccc2ccccc12` (stereo not given), the half-maximal activity concentration (AC50) is 3.1 µM (active). Consider `CCNC(=O)NC(=O)C(C#N)=NOC`, for which the compound was called inactive. With `COC(=O)c1c(C(F)F)nc(C(F)(F)F)c(C2=NCCS2)c1CC(C)C`, the outcome was inactive. On the same count and under the same terms, then `C=C(C)CN(CC)c1c([N+](=O)[O-])cc(C(F)(F)F)cc1[N+](=O)[O-]`, with “inactive”.
